According to PubChem BioAssay AID720 (The Scripps Research Institute Molecular Screening Center, 2007):
Screen size: about 97,000 compounds; about 140 (0.14%) were called active.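 The calls were made as follows: active = inhibition above the screen-wide mean inhibition plus 3 SD (cut at about 15% in these data); inactive = the rest.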 The full list was thinned out, with actives kept by preference.

The compounds below were run against Ephrin type-B receptor 4 (Homo sapiens) (UniProt P54760) (assay: EphB4-ephrin-B2 interaction antagonists, primary screen, biochemical, TNYL-RAW peptide probe, fluorescence polarization (AID 720;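 also: 0% = DMSO wells and 100% = excess unlabeled TNYL-RAW peptide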)). Conditions: EphB4 LBD / TNYL-RAW-Alexa532 peptide, at 7 µM, hits give high values.
Ephrin type-B receptor 4 (Homo sapiens), sequence (P54760 whole entry, looked up, the tested form may be a part): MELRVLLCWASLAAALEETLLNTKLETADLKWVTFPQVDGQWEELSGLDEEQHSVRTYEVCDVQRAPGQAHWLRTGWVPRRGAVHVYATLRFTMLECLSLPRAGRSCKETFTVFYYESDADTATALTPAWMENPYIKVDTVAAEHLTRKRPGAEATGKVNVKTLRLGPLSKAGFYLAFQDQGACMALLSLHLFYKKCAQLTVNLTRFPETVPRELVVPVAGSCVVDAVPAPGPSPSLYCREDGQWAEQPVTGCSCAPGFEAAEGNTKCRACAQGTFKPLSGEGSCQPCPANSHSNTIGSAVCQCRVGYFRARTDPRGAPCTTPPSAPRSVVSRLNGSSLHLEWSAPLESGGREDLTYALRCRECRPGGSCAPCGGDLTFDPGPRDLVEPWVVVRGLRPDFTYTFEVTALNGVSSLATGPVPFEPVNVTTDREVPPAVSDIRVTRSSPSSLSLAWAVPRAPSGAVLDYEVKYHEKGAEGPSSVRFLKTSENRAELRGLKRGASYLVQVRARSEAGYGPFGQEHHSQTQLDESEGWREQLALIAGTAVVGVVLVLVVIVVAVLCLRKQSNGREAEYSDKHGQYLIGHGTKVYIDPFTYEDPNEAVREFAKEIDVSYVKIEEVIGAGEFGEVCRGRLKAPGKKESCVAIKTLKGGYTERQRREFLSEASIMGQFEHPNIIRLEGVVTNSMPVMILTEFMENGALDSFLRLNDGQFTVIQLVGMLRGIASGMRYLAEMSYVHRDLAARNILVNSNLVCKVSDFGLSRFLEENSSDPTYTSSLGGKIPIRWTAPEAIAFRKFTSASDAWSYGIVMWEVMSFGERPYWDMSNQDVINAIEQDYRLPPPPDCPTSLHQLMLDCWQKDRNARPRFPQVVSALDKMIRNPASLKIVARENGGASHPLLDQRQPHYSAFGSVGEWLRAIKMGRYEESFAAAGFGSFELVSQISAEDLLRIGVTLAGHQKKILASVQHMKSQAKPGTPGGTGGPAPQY

Row | SMILES | inhibition
1 | CCC(=O)CC(c1ccc([N+](=O)[O-])cc1)c1c(O)c2ccccc2oc1=O (stereo not given) | 0.56% (inactive)
2 | CCc1cccc2c(C#N)cn(CC(=O)N3CCOCC3)c12 | 21.5% (active)
3 | CC(=O)c1ccc(OC(NC(=O)Cc2ccccc2)C(Cl)(Cl)Cl)cc1 (stereo not given) | 0.16% (inactive)
4 | CC(=O)Nc1ccccc1C(=O)OCC(=O)c1cccc2ccccc12 | -0.92% (inactive)
5 | OC(Cn1c2ccccc2c2ccccc21)C[n+]1ccccc1 (stereo not given) | -2.91% (inactive)
